Results filed as inconclusive are left out. Activity calls are given as the source filed them. The call rests on the fitted dose curve; in most records, active means well fitted curve in the direction sought with a large enough effect; inconclusive means small, poorly fitted or top-dose-only effect, or another doubt; inactive means no such curve, though single readings can be large or run the other way.
molecular target: Polyunsaturated fatty acid lipoxygenase ALOX15 (Homo sapiens) (UniProt P16050); assay: Counterscreen qHTS for inhibitors of human arachidonate 12S-lipoxygenase (ALOX12): ALOX15 Assay; settings: purified ALOX15 enzyme activity; series mostly up to 110 µM; activity change, negative = inhibition: at the top concentration; further: 0% is about no effect
Method in brief: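 Xylenol orange–ferric complex formation, read as the 573 nm to 405 nm absorbance ratio, tracks product from 50 uM arachidonic acid turned over for 30 min at RT. Enzyme is 40 nM ALOX15, pH 7.5 HEPES buffer, compound-preincubated 15 min.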

Chain of Polyunsaturated fatty acid lipoxygenase ALOX15 (Homo sapiens) (P16050 whole entry, looked up): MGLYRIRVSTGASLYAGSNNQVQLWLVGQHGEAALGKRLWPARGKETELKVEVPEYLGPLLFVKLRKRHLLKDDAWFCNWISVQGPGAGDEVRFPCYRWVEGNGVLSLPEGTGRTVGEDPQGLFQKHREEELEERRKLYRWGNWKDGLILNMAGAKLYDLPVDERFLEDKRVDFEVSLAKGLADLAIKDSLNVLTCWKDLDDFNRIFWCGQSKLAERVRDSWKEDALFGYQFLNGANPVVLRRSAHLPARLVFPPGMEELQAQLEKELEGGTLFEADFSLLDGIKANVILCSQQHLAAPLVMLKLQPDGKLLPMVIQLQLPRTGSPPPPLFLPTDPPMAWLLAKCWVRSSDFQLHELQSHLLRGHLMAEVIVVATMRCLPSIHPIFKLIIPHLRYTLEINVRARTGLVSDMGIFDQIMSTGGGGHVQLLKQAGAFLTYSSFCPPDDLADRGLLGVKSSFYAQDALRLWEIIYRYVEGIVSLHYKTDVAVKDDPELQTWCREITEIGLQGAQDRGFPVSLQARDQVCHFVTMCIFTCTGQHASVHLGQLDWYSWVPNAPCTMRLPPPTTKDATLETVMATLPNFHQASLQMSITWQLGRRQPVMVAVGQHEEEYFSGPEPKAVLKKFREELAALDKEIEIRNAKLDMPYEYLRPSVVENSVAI

Row | Structure (SMILES) | activity change, negative = inhibition | outcome
1 | O=C1c2ccccc2CN1C1CCN(Cc2ccc(C(F)(F)F)cc2)CC1 | -7.82% (inactive) | –
2 | Cc1ccc(CN2CC3(Cc4ccccc4NC3=O)C2)cc1 | 67.4% [at 146 µM] (inactive) | –
3 | CCOCCCNc1ncnc2c1CN(C1CCNCC1)C(=O)CN2C | -7.5% (inactive) | –
4 | O=C1NCCN1C1CCN(Cc2ccc(F)cc2)CC1 | -7.78% [at 146 µM] (inactive) | –
5 | O=C(C1CCCC1)N1Cc2ccccc2CC2(CCN(Cc3ccncc3)C2)C1 (configuration not stated) | -18% (inactive) | –
6 | CCc1nc2c(c(-c3ccc(OC)cc3)n1)CN([S+](=O)([O-])c1cccc(OC)c1)CC2 | -24.4% (inactive) | –
7 | Cc1noc(C)c1C(=O)N1Cc2ccccc2CC2(CCN(CC3CCNCC3)C2)C1 (configuration not stated) | -0.0561% (inactive) | –
8 | COc1ccccc1CNc1ncnc2c1CN(C1CCCNC1)C(=O)CN2C (configuration not stated) | -12.3% (inactive) | –
9 | O=S(=O)(c1ccccc1)N1Cc2ccccc2CC2(CCN(Cc3cccnc3)C2)C1 (configuration not stated) | -36.4% (inactive) | –
10 | CNC(C)c1c(F)cccc1F (configuration not stated) | -21.6% [at 233 µM] (inactive) | –
11 | Fc1ccc(CN2CCn3c(nnc3C3CCCNC3)C2)cc1 (configuration not stated) | -21.6% [at 146 µM] (inactive) | –
12 | O=C(c1ccc(C(F)(F)F)cc1)N1CCn2c(nnc2C2CCCNC2)C1 (configuration not stated) | -17.4% (inactive) | –
13 | O=C(O)CCC(=O)N1Cc2ccccc2CC2(CCCN2CC2CCNC2)C1 (configuration not stated) | -30.7% (inactive) | –
14 | Cc1ccc(C(=O)N2CCc3nc(C4CC4)nc(-c4ccc(Cl)cc4)c3C2)cc1 | -24.7% (inactive) | –
15 | CC(C)(C)OC(=O)N1CC(Nc2ccc(O)cc2)C1 | – | inactive
16 | CN1CCN(CC2(N)CCCCC2)CC1 | -3.46% [at 233 µM] (inactive) | –
17 | CN1CC(=O)N(C2CCCNCC2)Cc2c(NCC3CC3)ncnc21 (configuration not stated) | 2.11% (inactive) | –
18 | CNC(=O)c1cn2c(n1)CN(C(=O)OC)CC2 | -1.52% [at 233 µM] (inactive) | –
19 | NCC(=O)N1Cc2ccccc2CC2(CCN(CC3CCNC3)C2)C1 (configuration not stated) | -0.295% [at 146 µM] (inactive) | –

Row | Structure (SMILES) | activity change, negative = inhibition | outcome
20 | CNCc1ccccc1OC(F)(F)F | -10.2% [at 146 µM] (inactive) | –
21 | CCN1CCC(c2nc3ccc(C)cc3c(=O)[nH]2)CC1 | -3.63% [at 146 µM] (inactive) | –
22 | CN(C)c1ccc(CN2CCn3c(nnc3C3CCNCC3)C2)cc1 | -15.9% (inactive) | –
23 | COc1ccc(C(=O)N2Cc3ccccc3CC23CCCN(C(=O)CCCN)C3)cc1 (configuration not stated) | -10.5% (inactive) | –
24 | COC(=O)CNC(=O)C1CCc2nnc(CNC(=O)c3cccnc3)n21 (configuration not stated) | 3.05% (inactive) | –
25 | Cc1cc(Cl)ccc1-c1ccccc1CN | 12.3% [at 146 µM] (inactive) | –
26 | O=C1NCc2ccccc2CC12CCN(Cc1c(F)cccc1F)C2 (configuration not stated) | -9.7% (inactive) | –
27 | COc1ccc(CN2CCCC3(Cc4ccccc4CNC3=O)C2)cc1 (configuration not stated) | -6.45% [at 146 µM] (inactive) | –
28 | O=C(c1ccccc1)N1CCn2c(nn(-c3cccc(Cl)c3)c2=O)C1 | -14.8% [at 146 µM] (inactive) | –
29 | CC(=O)Nc1ccc(CN2CCCC23Cc2ccccc2CN(C(=O)CCC(=O)O)C3)cc1 (configuration not stated) | -10.9% (inactive) | –
30 | O=C1Nc2ccccc2CC12CN(Cc1c[nH]c3ccccc13)C2 | -21.2% [at 146 µM] (inactive) | –
31 | FC(F)(F)c1ccc(CN2CCCC3(CC(c4cccc(C(F)(F)F)c4)=NO3)C2)cc1 (configuration not stated) | -20.9% (inactive) | –
32 | CN1CC(=O)N(C2CCNC2)Cc2c(NCC3(O)CCCCC3)ncnc21 (configuration not stated) | -12.9% (inactive) | –
33 | Cn1nc(C2CCNC2)c2c(C(=O)NCc3ccncc3)cc(C3CC3)nc21 (configuration not stated) | -21.6% (inactive) | –
34 | O=Cc1ccccc1-c1cncc(C(=O)O)c1 | -24.3% [at 146 µM] (inactive) | –
35 | O=C1NCc2ccccc2CC12CCN(Cc1cc(F)ccc1F)C2 (configuration not stated) | -20.4% [at 146 µM] (inactive) | –
36 | CN1CC(=O)N(C2CCNC2)Cc2c(NC3CCCC3)ncnc21 (configuration not stated) | -2.56% [at 146 µM] (inactive) | –
37 | O=C(O)c1cccc(-c2cnc3ccccc3c2)c1 | 2.07% [at 146 µM] (inactive) | –

From PubChem BioAssay AID1671192 (National Center for Advancing Translational Sciences (NCATS), 2021)
